According to PubChem BioAssay (EPA / NIEHS):
Some compounds were tested as several samples or in several runs, with calls that do not always agree. The source made the active and inactive calls. How the source made its calls: active means hit-call score of the fitted dose curve at least 0.9, where 1 is the maximum; inactive means score below 0.9.

Experiment: ATG_TCF_b_cat_CIS: Attagene CIS-FACTORIAL HepG2 Assay for human T-Cell-Factor with beta-catenin (TCF/b-cat) (AID 2282965)
Conditions: HepG2 TCF/beta-catenin cis-reporter transcription, actives raise or lower the signal
Procedure: ATG_CIS is a cell-based, multiplexed-readout assay that uses HepG2, a human liver cell line, with measurements taken at 24 hours after chemical dosing in a 24-well plate.ATG_TCF_b_cat_CIS is one of 52 assay component(s) measured or calculated from the ATG_CIS assay. It is designed to make measurements of mRNA induction, a form of inducible reporter, as detected with fluorescence intensity signals by Reverse transcription polymerase chain reaction (RT-PCR) and Capillary electrophoresis technology.Data from the assay component ATG_TCF_b_cat_CIS was analyzed into 1 assay endpoint. This assay endpoint, ATG_TCF_b_cat_CIS, was analyzed with bidirectional fitting relative to DMSO as the negative control and baseline of activity. Using a type of inducible reporter, measures of mRNA for gain or loss-of-signal activity can be used to understand the reporter gene at the transcription factor-level as they relate to the gene TCF7 and TCF7L2 and LEF1 and TCF7L1. Furthermore, this assay endpoint can be referred to as a primary readout, because this assay has produced multiple assay endpoints where this one serves a reporter gene function. To generalize the intended target to other relatable targets, this assay endpoint is annotated to the dna binding intended target family, where the subfamily is HMG box protein.
Human liver HepG2 cells are transiently transfected with multiple reporter transcription units (MRTUs) in 6-well plates using FuGene 6 reagent (Roche; 3 ml FuGene/1 mg DNA). The MRTU constructs are regulated by a cis-regulating element (promoter). […] A major difference between the CIS and TRANS system is that in CIS activities of endogenous TFs are measured, whereas the TRANS assay evaluates changes in activities of exogenous, chimeric NR-Gal4 proteins. […] At the end of 24 hour incubation, total RNA was isolated using TriZol reagent (Invitrogen). The isolated RNA is then reverse-transcribed using oligo(dT) primer and Mo-MLV reverse transcriptase (Invitrogen) with DNAse I (Ambion) treatment for 30 min. The one-tenth of the produced cDNA was amplified by PCR using Taq DNA polymerase (Invitrogen) and two reporter sequence-specific primers. The PCR products were fluorescently labeled by primer extension with 6-arboxyfluorescein (6-FAM) 5'-labeled reporter sequence-specific primer (2 min at 95 C, 20 s at 68 C and 10 min at 72 C) and these products were digested with 5U of HpaI (New England Biolabs) for 2h at 37 C. The fragments were purified using Qiaquick PCR columns (Qiagen), analyzed on an ABI 3130xL genetic analyzer (Applied Biosystems) with peak positions identified by using a set of X-rhodamine (ROX)-labeled MapMarker1000 molecular weight standards (BioVentures). The raw capillary electrophoresis data was processed using Attagraph software (Attagene).

SMILES | outcome | AC50
CCOP(=S)(OCC)SCSP(=S)(OCC)OCC | inactive | 
CC(C)CCCCCCOC(=O)c1ccccc1C(=O)OCCCCCCC(C)C | inactive | 
CN(C)P(=O)(N(C)C)N(C)C | inactive | 
CC(C)c1cccc(C(C)C)c1O | inactive | 
Clc1ccc(C2(Cn3cncn3)CC(Br)CO2)c(Cl)c1 (stereo not given) | inactive | 
COP(=O)(OC)O/C(=C\Cl)c1cc(Cl)c(Cl)cc1Cl |  | 34.9 µM (active)
CC(=O)OC(c1ccccc1)C(Cl)(Cl)Cl (stereo not given) | inactive | 
O=C(Nc1ccc2[nH]ccc2c1)c1cc2cc(F)ccc2n1Cc1cccc(F)c1 |  | 15.8 µM (active)
CC(C)c1ccc(CO)cc1 | inactive | 
NC(=S)Nc1ccccc1 | inactive | 
C=CCc1ccc(OC)cc1 | inactive | 
ClC(Cl)=C(Cl)C(Cl)=C(Cl)Cl |  | 40.4 µM (active)
C=C(C)C#N | inactive | 
C=CC(=O)OCCCCCC(C)C | inactive | 
CC(=O)[O][Hg][c]1ccccc1 | inactive | 
CC(C)(C)CC(C)(C)c1ccc(O)cc1 | inactive | 18.2 µM (active)
ClCC(Cl)CCl | inactive | 
O=C(NCO)NCO | inactive | 
Nc1ccc(N=Nc2ccc(-c3ccc(N=Nc4c(S(=O)(=O)O)cc5cc(S(=O)(=O)O)c(N=Nc6ccccc6)c(O)c5c4N)cc3)cc2)c(N)c1 | inactive | 
CNC(=O)O/N=C/C(C)(C)S(C)=O (stereo not given) | inactive | 

SMILES | outcome | AC50
COc1ccc(C=O)cc1OC | inactive | 
N#Cc1ccccn1 | inactive | 
O=[N+]([O-])c1ccc2c3c(cccc13)CC2 | inactive | 
O=Cc1cccc(Oc2ccccc2)c1 | inactive | 
CCOP(OCC)OCC | inactive | 
CCCCCCCCSC(=O)Oc1cc(Cl)nnc1-c1ccccc1 |  | 170 µM (active)
Oc1c(I)cc(I)cc1I |  | 25.9 µM (active)
Cc1ccccc1C(=O)Nc1cccc(OC(C)C)c1 | inactive | 
CC(=[OH+])/C=C(/C)[O-].CC(=[OH+])/C=C(/C)[O-].CC(=[OH+])/C=C(/C)[O-].[Al] | inactive | 
CCOP(=S)(OCC)Oc1nc(Cl)c(Cl)cc1Cl | inactive | 
CCc1ccccc1C | inactive | 
CCC(C)(C)c1ccc(O)c(C(C)(C)CC)c1 | inactive | 
OCC(O)CCl (stereo not given) | inactive | 
COC(=O)Cc1ccccc1 | inactive | 
CCC[CH2][Sn]([CH2]CCC)([CH2]CCC)[O]C(=O)c1ccccc1 | inactive | 
ClC1(Cl)C2(Cl)C3(Cl)C4(Cl)C(Cl)(Cl)C5(Cl)C3(Cl)C1(Cl)C5(Cl)C24Cl (stereo not given) | inactive | 
CCCCCCCCC(=O)NCc1ccc(O)c(OC)c1 | inactive | 
CC1(C)CCC(Cc2ccc(Cl)cc2)C1(O)Cn1cncn1 (stereo not given) | inactive | 
CC(C)(C)c1cc(O)ccc1O |  | 119 µM (active)
